The record followed here is PubChem BioAssay.

In assay [1] the test system is Plasmodium falciparum Sir2 (PF13_0152, Sir2A). The experiment in a line: Plasmodium falciparum Sir2A binding compounds – biochemical, small-molecule microarray, 635 nm fluorescence, primary screen (AID 1098).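 Further: score merges spot fluorescence intensity with its signal-to-noise ratio.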 The settings on record: fluorescence 635 nm, higher = more signal.
A short description of assay [2]: probe aDKK1 binding to arrayed compounds – biochemical, biotinylated probe, 635/667 nm fluorescence, primary screen (AID 1099).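 Further: score merges 667nm spot fluorescence with signal to noise across triplicate slides.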 Conditions: small-molecule microarray, higher = more signal.
The nature of assay [3]: probe aCHRDL2 binding to arrayed compounds – biochemical, biotinylated probe, 635/667 nm fluorescence, primary screen (AID 1100). Conditions: small-molecule microarray, higher = more signal.
Assay [4] can be described thus: change in splice reporter luminescence, either direction, cell-based, HEK293, spliceosome inhibition project, primary screen (AID 1101).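 Further: HEK293 cells carrying a splicing-competent luciferase reporter gene; test concentration not given here.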 Conditions: HEK293 splicing luciferase reporter, 24 h, higher = more signal, called active from +8 up or from −8 down. (A reporter such as luciferase makes a cellular process visible.)
Assay [5] concerns the target Fibroblast growth factor 10 (Homo sapiens) (UniProt O15520). Nature of the assay: compounds binding fibroblast growth factor 10 – biochemical, small-molecule microarray, 635 nm fluorescence, primary screen (AID 1102). Conditions: FGF10 binding, fluorescence 635 nm, higher = more signal.
The subject of assay [6] is glycogen synthase kinase-3 (GSK3A per assay name; protocol says GSK3B). Nature of the assay: compounds binding glycogen synthase kinase-3 – biochemical, small-molecule microarray, 635 nm fluorescence, GSK3A, primary screen (AID 1103). Further: the record names both GSK3A and GSK3B. The settings on record: fluorescence 635 nm, higher = more signal.
The target in assay [7] is Epidermal growth factor receptor (Homo sapiens) (UniProt P00533). The experiment in a line: compounds binding epidermal growth factor receptor – biochemical, small-molecule microarray, 635 nm fluorescence, primary screen (AID 1104).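 Further: score merges 667 nm emission intensity with spot signal to noise over triplicate slides.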 The settings on record: EGFR binding, higher = more signal.
Assay [8] concerns the target Follistatin-related protein 3 (Homo sapiens) (UniProt O95633). The experiment in a line: compounds binding follistatin-related protein 3 – biochemical, small-molecule microarray, 635 nm fluorescence, primary screen (AID 1105).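 Further: score merges emission near 667 nm and signal to noise per printed spot across three slides.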 The settings on record: FSTL3 binding, higher = more signal.
Assay [9] concerns the target Dickkopf-related protein 1 (Homo sapiens) (UniProt O94907). Nature of the assay: small molecules binding DKK1 protein – biochemical, small-molecule microarray, 635 nm fluorescence scan, primary screen (AID 1106).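 Further: score merges emission near 667 nm with signal to noise over three replicate slides.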 Conditions: higher = more signal.
The test system of assay [10] is Inhibin beta A chain (activin A). Nature of the assay: small molecules binding activin A – biochemical, small-molecule microarray, 635 nm fluorescence scan, primary screen (AID 1107).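 Further: mouse activin A protein probed at 4.33 µg/mL on printed slides; score merges bound-protein fluorescence near 667 nm with spot signal-to-noise.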 The settings on record: INHBA, higher = more signal.
The test system of assay [11] is Human papillomavirus type 1a protein E7 (residues 44-93). Nature of the assay: small molecules binding HPV E7 44-93 – biochemical, small-molecule microarray, residues 44-93, 635 nm fluorescence, primary screen (AID 1108).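 Further: E7 fragment applied at 1 µg/mL in TBST for 1 h at 4 C; score combines spot fluorescence with its signal to noise ratio.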 The settings on record: fluorescence 635 nm, higher = more signal.
Assay [12] can be described thus: hepatitis C replication reporter changes, two-sided – Huh7 cells, luciferase reporter, HCV replication inhibitor project, primary screen (AID 1109).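 Further: huh7 hepatoma cells harbouring a luciferase neomycin HCV replicon reporter; luciferase luminescence as measure of HCV replicon replication; test concentration not given here.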 Conditions: Huh7 HCV replicon luciferase reporter, 48 h; higher = more signal.
The target in assay [13] is Left-right determination factor 2 (Homo sapiens) (UniProt O00292). The experiment in a line: small molecules binding LEFTY2 protein – biochemical, small-molecule microarray, 635 nm fluorescence scan, primary screen (AID 1110). Conditions: higher = more signal.
The target in assay [14] is Calmodulin-1 (Homo sapiens) (UniProt P0DP23). The experiment in a line: small molecules binding calmodulin-1 with EGTA – biochemical, small-molecule microarray, Cy5-labelled CALM1, profiling panel (AID 1111).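 Further: labelled calmodulin applied in Tris saline Tween buffer holding calcium plus EGTA and DTT.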 Conditions: Cy5-CALM1 binding fluorescence, higher = more signal.
The target is the same in assay [15]. Nature of the assay: small molecules binding Ca-loaded calmodulin-1 – biochemical, small-molecule microarray, Cy5-labelled CALM1, plus calcium, artefact control for SMM control-protein annotation, profiling panel (AID 1112).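 Further: score merges spot fluorescence with signal to noise from triplicate slides.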 Conditions: Cy5-CALM1 binding fluorescence, higher = more signal.
A short description of assay [16]: probe aWnt5a binding to arrayed compounds – biochemical, biotinylated probe, 635/667 nm fluorescence, primary screen (AID 1113).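 Further: score merges 667 nm fluorescence intensity with signal-to-noise per printed feature.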 The settings on record: small-molecule microarray, higher = more signal.
The nature of assay [17]: probe aShh binding to arrayed compounds – biochemical, biotinylated probe, 635/667 nm fluorescence, primary screen (AID 1114).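 Further: probe is biotin-labelled aShh protein from a stem cell growth factor screen; measures binding of labelled protein to compounds printed on the slide; score merges feature fluorescence at 667 nm with signal-to-noise.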 The settings on record: small-molecule microarray, higher = more signal.
Assay [18] in a line: probe aNog binding to arrayed compounds – biochemical, biotinylated probe, 635/667 nm fluorescence, primary screen (AID 1115).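 Further: probe is biotinylated aNog protein used at 0.15 µg/mL for 1 h at 4 C; z-score combines 667 nm fluorescence of each spot with its signal to noise.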 The settings on record: small-molecule microarray, higher = more signal.
Assay [19] deals with Torsin-1A-interacting protein 1 (Homo sapiens) (UniProt Q5JTV8). The experiment in a line: compound microarray binding of lysate hLAP1 – cell lysate, small-molecule microarray, COS7 lysate, 635/667 nm fluorescence, primary screen (AID 1116). Conditions: 635 nm fluorescence, higher = more signal.
The target of assay [20] is Alpha-bungarotoxin (Bungarus multicinctus) (UniProt P60615). The experiment in a line: compounds binding labelled alpha-BTX control protein – biochemical, small-molecule microarray, Alexa647 label, 635/667 nm fluorescence, artefact control for SMM control protein annotation, profiling panel (AID 1117). The settings on record: alpha-BTX-A647 binding fluorescence, higher = more signal.

Active and inactive are the calls of the source.

Chain of Dickkopf-related protein 1 (Homo sapiens) (O94907 whole entry, looked up): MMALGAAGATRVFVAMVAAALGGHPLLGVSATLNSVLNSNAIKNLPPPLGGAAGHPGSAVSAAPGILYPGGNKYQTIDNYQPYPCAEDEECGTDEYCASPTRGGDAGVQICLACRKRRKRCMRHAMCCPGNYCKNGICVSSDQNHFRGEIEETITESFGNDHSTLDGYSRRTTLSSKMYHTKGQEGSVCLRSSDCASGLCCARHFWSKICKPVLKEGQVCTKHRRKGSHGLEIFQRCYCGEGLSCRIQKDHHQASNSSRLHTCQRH
Chain of Alpha-bungarotoxin (Bungarus multicinctus) (P60615 whole entry, looked up): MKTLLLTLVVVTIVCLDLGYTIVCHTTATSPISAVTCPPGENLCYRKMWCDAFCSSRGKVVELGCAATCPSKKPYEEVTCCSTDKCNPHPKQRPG
Chain of Follistatin-related protein 3 (Homo sapiens) (O95633 whole entry, looked up): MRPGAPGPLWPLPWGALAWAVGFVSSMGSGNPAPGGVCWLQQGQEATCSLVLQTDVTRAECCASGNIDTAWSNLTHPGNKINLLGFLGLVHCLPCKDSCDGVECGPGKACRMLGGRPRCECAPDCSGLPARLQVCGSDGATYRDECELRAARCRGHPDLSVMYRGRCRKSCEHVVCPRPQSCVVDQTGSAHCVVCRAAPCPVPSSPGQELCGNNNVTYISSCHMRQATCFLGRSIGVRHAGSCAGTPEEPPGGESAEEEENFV
Chain of Torsin-1A-interacting protein 1 (Homo sapiens) (Q5JTV8 whole entry, looked up): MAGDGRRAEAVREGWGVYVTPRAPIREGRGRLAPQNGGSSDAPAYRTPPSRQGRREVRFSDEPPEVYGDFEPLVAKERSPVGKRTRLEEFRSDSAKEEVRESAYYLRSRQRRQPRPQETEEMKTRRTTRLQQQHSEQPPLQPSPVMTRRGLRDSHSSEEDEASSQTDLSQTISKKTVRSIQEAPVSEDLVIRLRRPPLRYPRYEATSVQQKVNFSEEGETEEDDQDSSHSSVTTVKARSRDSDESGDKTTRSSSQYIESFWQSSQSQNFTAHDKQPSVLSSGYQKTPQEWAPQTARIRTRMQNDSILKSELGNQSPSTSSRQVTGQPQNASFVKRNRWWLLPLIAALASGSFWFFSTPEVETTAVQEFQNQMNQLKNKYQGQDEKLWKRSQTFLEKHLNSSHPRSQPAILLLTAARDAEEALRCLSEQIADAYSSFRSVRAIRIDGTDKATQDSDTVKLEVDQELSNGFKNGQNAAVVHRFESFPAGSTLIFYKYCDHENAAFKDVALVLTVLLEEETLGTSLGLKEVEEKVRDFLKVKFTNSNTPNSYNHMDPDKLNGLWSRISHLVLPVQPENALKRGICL
Chain of Epidermal growth factor receptor (Homo sapiens) (P00533 whole entry, looked up): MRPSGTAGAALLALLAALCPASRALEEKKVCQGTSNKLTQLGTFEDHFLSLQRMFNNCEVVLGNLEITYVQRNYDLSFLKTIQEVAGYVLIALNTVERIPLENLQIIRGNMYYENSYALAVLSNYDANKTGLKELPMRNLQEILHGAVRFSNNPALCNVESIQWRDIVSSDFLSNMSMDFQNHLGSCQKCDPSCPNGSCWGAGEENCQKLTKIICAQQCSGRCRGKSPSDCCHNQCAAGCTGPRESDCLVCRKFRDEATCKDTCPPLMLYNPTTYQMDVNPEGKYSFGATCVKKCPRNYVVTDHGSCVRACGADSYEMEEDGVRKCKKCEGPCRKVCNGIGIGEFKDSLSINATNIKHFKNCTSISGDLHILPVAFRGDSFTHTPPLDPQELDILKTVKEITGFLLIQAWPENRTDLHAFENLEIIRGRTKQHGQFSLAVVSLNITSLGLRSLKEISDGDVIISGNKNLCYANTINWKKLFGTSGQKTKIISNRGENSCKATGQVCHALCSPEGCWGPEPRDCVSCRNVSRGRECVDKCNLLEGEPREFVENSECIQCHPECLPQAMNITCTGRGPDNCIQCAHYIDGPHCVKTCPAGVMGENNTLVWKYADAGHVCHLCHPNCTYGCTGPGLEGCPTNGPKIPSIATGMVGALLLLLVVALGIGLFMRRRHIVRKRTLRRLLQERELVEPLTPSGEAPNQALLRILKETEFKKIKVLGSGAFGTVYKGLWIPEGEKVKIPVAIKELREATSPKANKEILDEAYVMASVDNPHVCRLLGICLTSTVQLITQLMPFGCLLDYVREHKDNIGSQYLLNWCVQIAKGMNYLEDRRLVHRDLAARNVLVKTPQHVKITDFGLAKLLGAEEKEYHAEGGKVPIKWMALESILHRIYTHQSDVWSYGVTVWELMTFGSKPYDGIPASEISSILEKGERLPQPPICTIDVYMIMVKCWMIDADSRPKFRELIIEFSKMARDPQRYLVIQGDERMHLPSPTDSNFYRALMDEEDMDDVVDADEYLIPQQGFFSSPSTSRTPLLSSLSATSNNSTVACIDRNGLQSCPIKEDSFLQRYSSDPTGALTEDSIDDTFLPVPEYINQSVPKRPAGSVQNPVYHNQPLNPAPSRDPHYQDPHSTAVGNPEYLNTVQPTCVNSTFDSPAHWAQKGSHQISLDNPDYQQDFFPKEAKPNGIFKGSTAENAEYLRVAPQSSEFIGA
Chain of Fibroblast growth factor 10 (Homo sapiens) (O15520 whole entry, looked up): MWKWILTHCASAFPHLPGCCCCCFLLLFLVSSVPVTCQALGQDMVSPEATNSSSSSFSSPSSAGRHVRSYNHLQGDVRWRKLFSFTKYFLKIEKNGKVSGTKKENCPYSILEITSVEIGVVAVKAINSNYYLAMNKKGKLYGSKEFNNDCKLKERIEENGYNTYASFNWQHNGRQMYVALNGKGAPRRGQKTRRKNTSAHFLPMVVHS
Chain of Left-right determination factor 2 (Homo sapiens) (O00292 whole entry, looked up): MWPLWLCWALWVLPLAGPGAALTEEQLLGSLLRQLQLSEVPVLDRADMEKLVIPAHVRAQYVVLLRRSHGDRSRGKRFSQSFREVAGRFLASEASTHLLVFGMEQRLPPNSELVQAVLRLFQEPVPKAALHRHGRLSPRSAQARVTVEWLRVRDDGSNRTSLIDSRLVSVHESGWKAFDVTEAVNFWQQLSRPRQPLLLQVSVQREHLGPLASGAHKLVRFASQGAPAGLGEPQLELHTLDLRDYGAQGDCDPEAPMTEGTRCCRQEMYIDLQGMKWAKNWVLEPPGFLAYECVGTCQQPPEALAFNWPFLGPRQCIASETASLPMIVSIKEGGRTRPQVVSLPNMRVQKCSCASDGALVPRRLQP

For the compound `N#Cc1ccc(NN2C(C(O)c3ccc(I)cc3)C=CC3C(=O)N(c4ccccc4)C(=O)C32)cc1` (stereo not given), the composite z-score stood at 1.13 in [1]; 0.124 in assay [2]; 1.03 in [3]; 0.549 in [5]; 0.656 in [6]; 0.0977 in assay [7]. In addition, the composite z-score is 0.421 in assay [8]; -0.337 in [9]; 0.462 in [10]; 1.48 in assay [11]; -0.417 in assay [13]; 1.58 in [14]. For the same compound, the composite z-score is 0.526 in [15]; 0.0803 in [16]; -0.16 in [17]; 1.56 in assay [18]; 0.0108 in assay [19]; 1.32 in assay [20]. Moreover, the z-score is 2.17 (inactive) in assay [4] and 1.56 in assay [12].

As to `C#C[C@H](O[Si](C#Cc1ccccc1)(C(C)C)C(C)C)c1ccccc1`, the composite z-score in assay [1] is 2.08; in assay [2], -0.156; in assay [3], 0.104; in [5], 0.0189; in [6] it was -0.75; in assay [7] it was -0.765. In addition, the composite z-score in [8] was -0.643; in assay [9], -0.854; in assay [10], 0.0677; in assay [11] it was -0.285; in [13], -0.962; in [14], -0.226. Also, the composite z-score in assay [15] is 0.418; in [16], -0.162; in [17] it was -0.154; in assay [18], -0.333; in assay [19] it was -0.246; in [20] it was 0.821. The z-score is -0.647 (inactive) in [4] and -0.733 in assay [12].

Consider `COC(=O)[C@@]1(Cc2ccccc2)[C@H]2c3cc(C(=O)N4CCCC4)n(CCN4CNCC4=O)c3C[C@H]2CN1C(=O)c1ccccc1`, for which the composite z-score worked out at 0.0939 in [1]; 0.862 in [2]; 0.904 in assay [3]; 0.0557 in assay [5]; 0.77 in [6]; 0.0908 in [7]. Moreover, the composite z-score was 0.47 in assay [8]; -0.292 in [9]; 1.05 in assay [10]; 0.871 in [11]; 0.172 in assay [13]; 1.91 in assay [14]. In addition, the composite z-score in assay [15] was 0.265; in assay [16] it was -0.0519; in [17], -0.288; in assay [18], -0.197; in assay [19] it was 0.911; in assay [20] it was 0.98. In addition, the z-score in assay [4] was 2.52 (inactive); in assay [12] it was -0.857.

On to `COc1ccc(C(=O)Nc2ccc(CN3C(=O)[C@]4(O[C@H](CCn5cc(CCO)nn5)[C@@H]([Si](C)(C)c5ccc(OC)cc5)[C@@H]4C)c4ccccc43)cc2)cc1`, for which the composite z-score is 0.814 in assay [1]; 0.3 in [2]; 0.589 in [3]; 0.898 in assay [5]; 1.03 in assay [6]; 0.958 in assay [7]. Further, the composite z-score in assay [8] is -0.106; in [9], -0.0456; in assay [10], 1.11; in assay [11] it was 1.05; in assay [13], 0.465; in [14] it was 0.62. Further, the composite z-score in [15] was -0.0683; in assay [16] it was 0.0857; in assay [17], 0.199; in assay [18], -0.363; in [19], 0.793; in assay [20], 1.31. Also, the z-score in assay [4] was 5.66 (inactive); in [12], -5.06.

On to `COc1cc2c(cc1OC)CN(C(=O)[C@@H]1[C@H]3C(=O)O[C@H](c4ccccc4)[C@H](c4ccccc4)N3[C@H](c3ccccc3OCCO)[C@@]13C(=O)Nc1ccccc13)CC2`, for which the composite z-score in [1] was 1.6; in assay [2], -0.682; in [3], -0.73; in assay [5] it was 0.748; in assay [6], 1.29; in assay [7] it was 0.0883. The composite z-score is 0.317 in assay [8]; -0.134 in assay [9]; 0.358 in [10]; 1.01 in assay [11]; 0.187 in assay [13]; 0.421 in [14]. Also, the composite z-score in assay [15] was 0.234; in assay [16], 0.213; in assay [17] it was -0.0213; in [18] it was 0.0101; in assay [19] it was -0.345; in assay [20] it was 2.07. In addition, the z-score in assay [4] was -0.239 (inactive); in assay [12], -2.02.

Consider `COC(=O)[C@@]1(Cc2ccc(OC)cc2)[C@H]2c3cc(C(=O)N(C)C)n(Cc4ccc(C)c(F)c4F)c3C[C@H]2CN1C(=O)c1ccccc1`, for which the composite z-score in assay [1] was 0.274; in assay [2] it was 0.627; in assay [3] it was 0.993; in assay [5], 0.0253; in assay [6] it was -0.109; in assay [7], -0.902. For the same compound, the composite z-score in [8] was 0.0502; in assay [9], -1.11; in assay [10], 0.781; in [11], 0.723; in assay [13], -0.841; in assay [14], 1.52. For the same compound, the composite z-score worked out at 1.21 in assay [15]; 0.148 in assay [16]; 0.575 in assay [17]; 1.09 in assay [18]; 0.232 in assay [19]; 0.644 in [20]. For the same compound, the z-score in assay [4] is -1.25 (inactive); in assay [12] it was -1.35.
